According to the OligoGym collection:

Molecular target: HHATL
Experiment: pooled miR-30 sensor sort-seq; sequence = guide strand
Conditions: shRNA
Also: reference of the scale not given here.

Sequence | sensor-assay potency score (higher = more potent)
TACACATATTTGCAAAGCCAGT | -1.98
TAGCAAACAGCACATGTCCGGA | -0.627
TTTGGGGCAACCATCGTGCAGA | -0.825
ATATTTGCAAAGCCAGTCGTTG | -0.866
TAGAAGTTGTACTTGAGCAGGT | 0.918
TTGGCGAACTTGAGGTCGCTGG | -0.951
TTAGCAAACAGCACATGTCCGG | -0.577
TCAGCCACATCCATCTTCCGGC | -0.0987
TACACAGCATACATCCAGGAGC | -1.03
TTGTACATGATGATGGCCCAGA | -0.478

Molecular target: HIC1
Experiment: as above
Conditions: shRNA

Sequence | sensor-assay potency score (higher = more potent)
TAGTCGTCGCCGTCGCCGCCCG | -0.822
TTGTAGTCGTCGCCGTCGCCGC | -1.19
TTCAGCTGCTCAGAGCTGGGGA | -0.306
TTGCGTTGCTGTGCGAACTTGC | -0.297
TTCTTGGACAGGTCCAGGCCAC | -0.94
ATCGTGTCCAGCATCGTCTGCC | -0.128
TACAGCTCGGCGCAGTGCGTGT | -1.35
TTGTCGCACGACGCGCAGCGGT | -1.62
TGAGGTTGCGTTGCTGTGCGAA | -0.814
TGCTCTTGTAGTCGTCGCCGTC | -0.864
TTGTAGCTCTTGTCGCACGACG | -1.22

Molecular target: HINT3
Experiment: as above
Conditions: shRNA

Sequence | sensor-assay potency score (higher = more potent)
TATCATATATATAAAATCCTTA | -0.582
TATCTTTGAAGCAAATTAGGTC | -0.138
TTGACTCTATAAACCAACTTGG | -0.569
TTTTCCAACAGTTACCATGTTC | -0.723
TACCACTTCATGCTGAACCAAG | -0.805
TTTGAAGCAAATTAGGTCCTCA | 0.444
ATTGACTCTATAAACCAACTTG | -0.483
TTCTACTTGATCTTTCCTTAGA | -0.545
TATAACTGACTACTTACTGAGA | -0.693
TCTTAGGAAACAGACATTCAGA | -1.03
TTGATTAACAGAATTTGTCTTA | 0.577
TAACTGACTACTTACTGAGAAA | -1.61

Molecular target: HIP1R
Experiment: as above
Conditions: shRNA

Sequence | sensor-assay potency score (higher = more potent)
TACCTCATCTGTCACCTCCAGG | -0.947
TTTGTCAAGCTGGTGGTCCTGT | 0.332
TTCTTGGTGGTTACACTTCGGG | -1.05
TTGAGGTGGAAGGAGATCTTGG | -0.812
TTGGTCAGCAGCAGCTTGGTGT | -0.763
TTGAAGTACAGCATGTCGGAGG | -0.0916
ATGTTGTTGACATCGGTCCCAG | -0.946
